Measured values from PubChem BioAssay AID1159580 (chemical genetic matrix, 2015).
Several values for one entry are separate records, joined by “and”; a condition that tells them apart may be missing. Equal entries are not always repeated. Screen size: about 5,500 compounds; about 2,000 (36%) were called active. Not shown: some 18% with an inconclusive outcome. No stated cut-off is given here; in the data, active means normalized growth mostly below about 0.91 (no sharp cut-off); inconclusive means no clear call, values can overlap the other calls; inactive means mostly above about 0.92. The list shows a part of the results.

Test: chemical genetic growth profiling, strain panel (AID 1159580);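 further: tested at 20 µM; growth read once vehicle control cultures reached saturation at 30 °C; 1 = growth at the plate median or of vehicle wells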
Conditions: S. cerevisiae deletion strains, growth OD

Measured: normalized growth

CO[C@H]1/C=C/O[C@@]2(C)Oc3c(C)c(O)c4c(O)c(c(/C=N/N5CCN(C)CC5)c(O)c4c3C2=O)NC(=O)/C(C)=C\C=C\C(C)[C@H](O)[C@@H](C)[C@@H](O)[C@@H](C)[C@@H](OC(C)=O)[C@@H]1C (some centres not stated)
active: locus YDR137W, strain rgp1, stronger effect = lower value 0.803
inactive: locus YAL013W, strain DEP1, stronger effect = lower value 1 | locus YAL021C, strain ccr4, stronger effect = lower value 1.01 | locus YAL026C, strain drs2, stronger effect = lower value 1.02 | locus YAL030W, strain snc1, stronger effect = lower value 1.02 | locus YBL061C, strain skt5, stronger effect = lower value 1.03 | locus YBR009C, strain hhf1, stronger effect = lower value 1.02 | locus YBR021W, strain FUR4, stronger effect = lower value 0.998 | locus YBR023C, strain chs3, stronger effect = lower value 1.03 | locus YBR171W, strain sec66, stronger effect = lower value 1.03 | locus YBR229C, strain ROT2, stronger effect = lower value 1 | locus YBR231C, strain swc5, stronger effect = lower value 1.03 | locus YBR279W, strain paf1, stronger effect = lower value 1 | locus YCL011C, strain gbp2, stronger effect = lower value 1.02 | locus YCL016C, strain dcc1, stronger effect = lower value 1.01 | locus YCL029C, strain bik1, stronger effect = lower value 1.02 | locus YCL061C, strain MRC1, stronger effect = lower value 1.02 | locus YCL069W, strain vba3, stronger effect = lower value 1.03 | locus YCR088W, strain abp1, stronger effect = lower value 1.03 | locus YDL005C, strain med2, stronger effect = lower value 1.02 | locus YDL035C, strain GPR1, stronger effect = lower value 0.996 | locus YDL040C, strain nat1, stronger effect = lower value 1.02 | locus YDL074C, strain BRE1, stronger effect = lower value 1.04 | locus YDL101C, strain DUN1, stronger effect = lower value 1.03 | locus YDL185W, strain tfp1, stronger effect = lower value 1.01 | locus YDL192W, strain arf1, stronger effect = lower value 1.02 | locus YDR001C, strain nth1, stronger effect = lower value 1.02 | locus YDR069C, strain doa4, stronger effect = lower value 1.01 | locus YDR101C, strain arx1, stronger effect = lower value 1.01 | locus YDR159W, strain sac3, stronger effect = lower value 1.03 | locus YDR162C, strain NBP2, stronger effect = lower value 1.01 | locus YDR195W, strain ref2 1.09 | locus YDR297W, strain sur2, stronger effect = lower value 1.01 | locus YDR318W, strain mcm21, stronger effect = lower value 1.01 | locus YDR334W, strain swr1, stronger effect = lower value 1.02 | locus YDR335W, strain msn5, stronger effect = lower value 1.03 | locus YDR388W, stronger effect = lower value 1.02 | locus YDR392W, strain spt3, stronger effect = lower value 0.957 | locus YDR502C, strain sam2, stronger effect = lower value 1.01 | locus YEL003W, strain gim4, stronger effect = lower value 0.995 | locus YEL037C, strain rad23, stronger effect = lower value 1.02 | locus YEL061C, strain CIN8 (second series), stronger effect = lower value 1.02 | locus YEL061C, strain CIN8, stronger effect = lower value 1.01 | locus YER015W, strain faa2, stronger effect = lower value 1.03 | locus YER016W, strain bim1, stronger effect = lower value 1.02 | locus YER110C, stronger effect = lower value 1.03 | locus YER111C, strain swi4, stronger effect = lower value 1.03 | locus YER155C, strain BEM2 (second series), stronger effect = lower value 1.02 | locus YER155C, strain BEM2, stronger effect = lower value 1 | locus YER167W, strain BCK2, stronger effect = lower value 0.996 | locus YFR010W, strain ubp6, stronger effect = lower value 1.02 | locus YGL078C, strain dbp3, stronger effect = lower value 1.01 | locus YGL086W, strain mad1, stronger effect = lower value 1.02 | locus YGL167C, strain pmr1, stronger effect = lower value 1.02 | locus YGL173C, strain kem1, stronger effect = lower value 1.03 | locus YGL227W, strain vid30, stronger effect = lower value 1.04 | locus YGL240W, strain doc1, stronger effect = lower value 1.03 | locus YGL248W, strain PDE1, stronger effect = lower value 1.03 | locus YGL253W, strain hxk2, stronger effect = lower value 1.02 | locus YGR135W, strain pre9, stronger effect = lower value 1.02 | locus YGR252W, strain gcn5, stronger effect = lower value 1 | locus YHR013C, strain ard1, stronger effect = lower value 1.05 | locus YHR027C, strain rpn1, stronger effect = lower value 1.02 | locus YHR030C, strain SLT2, stronger effect = lower value 1.01 and 1.08 | locus YHR079C, strain IRE1 (second series), stronger effect = lower value 1.02 | locus YHR079C, strain IRE1, stronger effect = lower value 1.05 | locus YHR094C, strain hxt1, stronger effect = lower value 1.01 | locus YHR129C, strain ARP1, stronger effect = lower value 1.01 | locus YHR142W, strain chs7, stronger effect = lower value 1.06 | locus YHR200W, strain rpn10, stronger effect = lower value 1.02 | locus YIL066C, strain RNR3, stronger effect = lower value 1.01 | locus YIL073C, strain SPO22, stronger effect = lower value 1.04 | locus YIL125W, strain kgd1, stronger effect = lower value 1.03 | locus YIR030C, strain dcg1, stronger effect = lower value 1.02 | locus YJL092W, strain hpr5, stronger effect = lower value 1.02 | locus YJL095W, strain BCK1 (second series), stronger effect = lower value 1.02 | locus YJL095W, strain BCK1, stronger effect = lower value 1.04 and 1.03 | locus YJL115W, strain asf1, stronger effect = lower value 1.01 | locus YJL129C, strain trk1, stronger effect = lower value 1 | locus YJL134W, strain LCB3, stronger effect = lower value 1.01 | locus YJL154C, strain vps35, stronger effect = lower value 1.04 | locus YJL164C, strain tpk1, stronger effect = lower value 1.03 | locus YJL166W, strain qcr8, stronger effect = lower value 1.02 | locus YJL168C, strain set2, stronger effect = lower value 1.02 | locus YJL187C, strain SWE1 (second series), stronger effect = lower value 1.03 | locus YJL187C, strain SWE1, stronger effect = lower value 1.02 | locus YJR043C, strain POL32, stronger effect = lower value 0.998 | locus YJR066W, strain TOR1, stronger effect = lower value 1 | locus YKL009W, strain mrt4, stronger effect = lower value 1.02 | locus YKL068W, stronger effect = lower value 1.01 | locus YKL085W, strain MDH1 (second series), stronger effect = lower value 1.01 | locus YKL085W, strain MDH1, stronger effect = lower value 1.01 | locus YKL160W, strain elf1, stronger effect = lower value 1.02 | locus YKR001C, strain vps1, stronger effect = lower value 1.02 | locus YKR026C, strain gcn3, stronger effect = lower value 1.03 | locus YKR091W, strain srl3, stronger effect = lower value 1.02 | locus YLL001W, strain dnm1, stronger effect = lower value 1.02 | locus YLL026W, stronger effect = lower value 1.01 | locus YLL041C, strain sdh2, stronger effect = lower value 1.02 | locus YLR027C, strain aat2, stronger effect = lower value 1.02 | locus YLR039C, strain RIC1, stronger effect = lower value 1.02 | locus YLR058C, strain SHM2, stronger effect = lower value 1.02 | locus YLR102C, strain apc9, stronger effect = lower value 1.02 | locus YLR113W, strain HOG1, stronger effect = lower value 1.05 | locus YLR221C, strain rsa3, stronger effect = lower value 1 | locus YLR258W, strain gsy2, stronger effect = lower value 1.02 | locus YLR262C, strain YPT6 (second series), stronger effect = lower value 0.982 | locus YLR262C, strain YPT6, stronger effect = lower value 1.05 | locus YLR268W, strain sec22, stronger effect = lower value 1.03 | locus YLR320W, strain mms22, stronger effect = lower value 1.01 | locus YLR330W, strain CHS5, stronger effect = lower value 1.01 | locus YLR342W, strain FKS1 (second series), stronger effect = lower value 0.98 | locus YLR342W, strain FKS1, stronger effect = lower value 1.02 | locus YLR357W, strain rsc2, stronger effect = lower value 1.03 | locus YLR370C, strain arc18, stronger effect = lower value 1.02 | locus YLR371W, strain rom2, stronger effect = lower value 1.02 | locus YLR384C, strain iki3, stronger effect = lower value 1.02 | locus YLR418C, strain cdc73, stronger effect = lower value 1.02 | locus YML016C, strain PPZ1, stronger effect = lower value 1.01 | locus YML032C, strain rad52, stronger effect = lower value 1.02 | locus YML120C, strain ndi1, stronger effect = lower value 1.01 | locus YML124C, strain tub3, stronger effect = lower value 1.03 | locus YMR058W, strain fet3, stronger effect = lower value 1.03 | locus YMR078C, strain ctf18, stronger effect = lower value 1.02 | locus YMR125W, strain sto1, stronger effect = lower value 1.04 | locus YMR129W, stronger effect = lower value 1.02 | locus YMR205C, strain PFK2, stronger effect = lower value 1.01 | locus YMR223W, strain ubp8, stronger effect = lower value 1.02 | locus YMR231W, strain pep5, stronger effect = lower value 1.02 | locus YMR307W, strain GAS1, stronger effect = lower value 0.927 | locus YNL067W, strain RPL9B, stronger effect = lower value 1.04 | locus YNL071W, strain lat1, stronger effect = lower value 1.02 | locus YNL153C, strain GIM3, stronger effect = lower value 1.02 | locus YNL183C, strain NPR1, stronger effect = lower value 1.01 | locus YNL209W, strain ssb2, stronger effect = lower value 1.02 | locus YNL233W, strain BNI4, stronger effect = lower value 1.02 | locus YNL248C, strain rpa49, stronger effect = lower value 1.02 | locus YNL250W, strain rad50, stronger effect = lower value 1.01 | locus YNL271C, strain bni1, stronger effect = lower value 1.02 | locus YNL298W, strain CLA4, stronger effect = lower value 1.03 | locus YNL307C, strain MCK1, stronger effect = lower value 1.02 | locus YNL322C, strain KRE1 (second series), stronger effect = lower value 1.01 | locus YNR049C, strain mso1, stronger effect = lower value 1.03 | locus YNR052C, strain pop2, stronger effect = lower value 1.02 | locus YOL006C, strain TOP1, stronger effect = lower value 1.11 | locus YOL012C, strain htz1 1.35 | locus YOL147C, strain pex11, stronger effect = lower value 1.02 | locus YOR001W, strain rrp6, stronger effect = lower value 1.01 | locus YOR061W, strain CKA2, stronger effect = lower value 1.01 | locus YOR069W, strain VPS5, stronger effect = lower value 1.01 | locus YOR070C, strain gyp1, stronger effect = lower value 1.03 | locus YOR080W, strain dia2, stronger effect = lower value 1.03 | locus YOR083W, strain WHI5, stronger effect = lower value 1.02 | locus YOR106W, strain vam3, stronger effect = lower value 1.03 | locus YOR136W, strain idh2, stronger effect = lower value 1.02 | locus YOR144C, strain elg1, stronger effect = lower value 1.02 | locus YOR184W, strain ser1, stronger effect = lower value 1.02 | locus YOR231W, strain MKK1, stronger effect = lower value 1.02 | locus YOR265W, strain rbl2, stronger effect = lower value 1.04 | locus YOR270C, strain vph1, stronger effect = lower value 0.999 | locus YOR290C, strain snf2, stronger effect = lower value 1.01 | locus YOR316C, strain cot1, stronger effect = lower value 1.01 | locus YPL051W, strain arl3, stronger effect = lower value 1.03 | locus YPL078C, strain atp4, stronger effect = lower value 1.01 | locus YPL106C, strain sse1, stronger effect = lower value 1 | locus YPL240C, strain hsp82, stronger effect = lower value 1.02 | locus YPL256C, strain CLN2, stronger effect = lower value 1.06 | locus YPR119W, strain clb2, stronger effect = lower value 1.02 | locus YPR141C, strain kar3, stronger effect = lower value 1.02 | locus YPR163C, strain tif3, stronger effect = lower value 1.01 | locus YPR167C, strain met16, stronger effect = lower value 1.03 | strain wtn01, stronger effect = lower value 1
